For 15 compounds, outcome, inhibition and activation results are on record in PubChem BioAssay.

Assay [1] deals with TRPC4 beta (transient receptor potential cation channel C4), mouse. Nature of the assay: TRPC4 cation channel opening, retest – cell-based, Fluo4 calcium, HEK293 TRPC4beta/mu-opioid, duplicates, 10 µM, confirmation (AID 2426;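 active = fluorescence ratio normalized to control raised more than 50% in primary screen plus both repeat runs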;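 as to activation: percent rise of integrated ratio over buffer wells lacking compound which define 0%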). Conditions: Fluo4 calcium fluorescence, at 10 µM; active compounds read high.
In assay [2] the test system is transient receptor potential cation channel C4 beta (TRPC4), mouse. Nature of the assay: TRPC4 cation channel opening, second retest – cell-based, second round, Fluo4, HEK293 TRPC4beta/mu-opioid, 1 µM, confirmation (AID 2461). Conditions: Fluo4 calcium fluorescence, at 1 µM; active compounds read high.
The subject of assay [3] is TRPC4 (transient receptor potential cation channel C4 beta), mouse. Nature of the assay: potentiation of DAMGO EC20 TRPC4 response – cell-based, second round, Fluo-4, HEK293 TRPC4beta/mu-opioid, 1 µM, confirmation (AID 2554;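 active = primary screen hit whose fluorescence ratio, in both repeats, exceeds the weak agonist control mean by 3 SD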). The settings on record: DAMGO EC20, Fluo-4 calcium flux, at 1 µM; active compounds read high. (Calcium flux is commonly read through the fluorescence of an indicator in the cells.)

Assay [4] has as its system TRPC4 beta (transient receptor potential cation channel C4), mouse. Kind of assay: potentiation of DAMGO EC20 TRPC4 response – cell-based, Fluo-4, HEK293 TRPC4beta/mu-opioid, confirmation (AID 2555;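 active = primary screen hit whose calcium fluorescence ratio, in both repeats, exceeds the weak agonist control mean by 3 SD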). The settings on record: DAMGO EC20, Fluo-4 calcium flux, at 10 µM; active compounds read high.
The target of assay [5] is Short transient receptor potential channel 4 (Mus musculus) (UniProt Q9QUQ5). Kind of assay: blockers of DAMGO-evoked TRPC4 calcium flux – cell-based, Fluo4, HEK293 TRPC4beta/mu-opioid, confirmation (AID 2636;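 active = calcium signal cut by more than 3 SD below the full-agonist control yet still positive, in both repeats and the earlier primary screen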). The settings on record: at 10 µM; active compounds read high.
Assay [6] shares this target. Nature of the assay: blockers of DAMGO-evoked TRPC4 calcium flux – cell-based, second round, Fluo4, HEK293 TRPC4beta/mu-opioid, 1 µM, confirmation (AID 2637;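 active = calcium signal ratio cut to more than 3 SD under the fully stimulated control mean yet still positive, in both repeats and the primary screen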;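 as to inhibition: percent of integrated ratio relative to wells lacking test compound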). The settings on record: at 1 µM; active compounds read high.
For assay [7] the target is unchanged. Kind of assay: potentiation of DAMGO-evoked TRPC4 calcium signal – cell-based, HEK293 TRPC4/mu-opioid, Fluo-4 calcium, EC20 DAMGO, dose response (AID 434941;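 active = earlier screen potentiator hit that boosts the TRPC4 ion channel at some dose, with a dose response; inactive = no potentiation, no dose response, or not a prior hit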;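 also: calcium entry triggered by an EC20 dose of DAMGO at the co-expressed mu-opioid receptor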).
Assay [8] addresses Short transient receptor potential channel 6 (Mus musculus) (UniProt Q61143). Kind of assay: TRPC6 blockade by TRPC4 inhibitor hits – cell-based, HEK293, membrane potential dye, duplicate, selectivity assay for TRPC4 inhibitor project, confirmation (AID 434948;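 active = active in primary screen and both duplicates, each dropping signal beyond three positive-control SD with fluorescence still positive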). Conditions: HEK293 TRPC6, membrane potential dye fluorescence, at 10 µM, stimulated with maximal-effect acetylcholine; active compounds read high.

For assay [9] the target is unchanged. Kind of assay: TRPC6 opening by TRPC4 activator hits – cell-based, HEK293, membrane potential dye, duplicate, selectivity assay for TRPC4 activator project, confirmation (AID 434950;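 active = membrane potential signal rise above negative control mean plus 3 SD in both duplicates, also active in the earlier TRPC4 screen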;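 as to activation: 0% = buffer only wells and 100% = acetylcholine maximal-effect wells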). The settings on record: HEK293 TRPC6, membrane potential fluorescence, at 10 µM; activation: active compounds read high; outcome: activation.
For assay [10] the target is unchanged. Nature of the assay: positive modulators of mouse TRPC6 channel – HEK293 cells, membrane potential dye, duplicate, selectivity assay for TRPC4 potentiator project, confirmation (AID 434952;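 active = compound raising the membrane signal above positive-control mean plus 3 SD in both repeats, and a primary screen hit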). Conditions: HEK293 TRPC6, membrane potential dye fluorescence, at 10 µM, maximal acetylcholine added after compound; active compounds read high.
The target in assay [11] is Short transient receptor potential channel 4 (Mus musculus) (UniProt Q9QUQ5). Nature of the assay: calcium flux activators in TRPC4/5HT1a cells, counter-screen for TRPC4 activator project, cell-based, second counter screen, HEK293 TRPC4/5HT1a, Fluo-4 (AID 434977;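 active = calcium signal rise above buffer-control mean plus 5 SD in both duplicates, and also a hit in the primary screen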;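 as to activation: plate controls were assay buffer for no effect and maximal serotonin response for full effect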). The settings on record: Fluo-4 calcium flux, at 10 µM; active compounds read high.
Assay [12] can be described thus: serotonin-gated TRPC4 signal block – cell-based, second counter screen, HEK293 TRPC4/5HT1a, Fluo-4, counter-screen for TRPC4 inhibitor project, confirmation (AID 434978;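 active = primary screen active whose calcium signal fell more than 3 SD beyond the full-serotonin control mean in both duplicate plates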;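 as to outcome: serotonin given first at submaximal then at maximal dose after compound preincubation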). Conditions: Fluo-4 calcium flux, at 10 µM, serotonin added to trigger calcium flux; active compounds read high.
Assay [13] deals with TRPC4 (mouse), co-expressed with 5HT1a in HEK293. Nature of the assay: enhancement of serotonin-evoked TRPC4 response – cell-based, second counter screen, HEK293 TRPC4/5HT1a, Fluo-4, counter-screen for TRPC4 potentiator project, confirmation (AID 434979;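 active = signal rise over 3 SD above mean of control wells given weak agonist, in both repeats and first screen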). The settings on record: Fluo-4 calcium flux, at 10 µM, serotonin added at its EC20 dose; active compounds read high.
A short description of assay [14]: nonspecific calcium rise without TRPC4 – cell-based, HEK293 mu-opioid receptor line, counter-screen for TRPC4 activator project, confirmation (AID 449723;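 active = hit in primary screen, with calcium signal over 5 SD above buffer well mean in both duplicates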;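 also: counter screen cells carry the mu-opioid receptor alone and lack TRPC4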). The settings on record: HEK293 mu-opioid cells, Fluo-4 calcium fluorescence, at 10 µM; active compounds read high. A general note: The purpose of a counterscreen is to sort out artefacts and off-target activity.
The nature of assay [15]: nonspecific potentiation of DAMGO calcium response – cell-based, HEK293 mu-opioid receptor line, counter-screen for TRPC4 allosteric potentiator project, confirmation (AID 449724;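 active = calcium signal rise more than 3 SD above the low-dose agonist control mean, in both duplicate plates and the primary screen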;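 also: HEK293 cells carrying mu-opioid receptor only with no TRPC4 channel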). Conditions: HEK293 mu-opioid receptor cells, Fluo-4 calcium flux, at 10 µM, compound added before EC20 DAMGO stimulus; active compounds read high.

For part of these data: Results with a measured potency or affinity are listed apart. Calls of active or inactive are those of the source.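 The calls were made as follows, unless noted: active = primary screen active and over 50% activation in each of two duplicate runs; inactive = the rest.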

Chain of Short transient receptor potential channel 6 (Mus musculus) (Q61143 whole entry, looked up): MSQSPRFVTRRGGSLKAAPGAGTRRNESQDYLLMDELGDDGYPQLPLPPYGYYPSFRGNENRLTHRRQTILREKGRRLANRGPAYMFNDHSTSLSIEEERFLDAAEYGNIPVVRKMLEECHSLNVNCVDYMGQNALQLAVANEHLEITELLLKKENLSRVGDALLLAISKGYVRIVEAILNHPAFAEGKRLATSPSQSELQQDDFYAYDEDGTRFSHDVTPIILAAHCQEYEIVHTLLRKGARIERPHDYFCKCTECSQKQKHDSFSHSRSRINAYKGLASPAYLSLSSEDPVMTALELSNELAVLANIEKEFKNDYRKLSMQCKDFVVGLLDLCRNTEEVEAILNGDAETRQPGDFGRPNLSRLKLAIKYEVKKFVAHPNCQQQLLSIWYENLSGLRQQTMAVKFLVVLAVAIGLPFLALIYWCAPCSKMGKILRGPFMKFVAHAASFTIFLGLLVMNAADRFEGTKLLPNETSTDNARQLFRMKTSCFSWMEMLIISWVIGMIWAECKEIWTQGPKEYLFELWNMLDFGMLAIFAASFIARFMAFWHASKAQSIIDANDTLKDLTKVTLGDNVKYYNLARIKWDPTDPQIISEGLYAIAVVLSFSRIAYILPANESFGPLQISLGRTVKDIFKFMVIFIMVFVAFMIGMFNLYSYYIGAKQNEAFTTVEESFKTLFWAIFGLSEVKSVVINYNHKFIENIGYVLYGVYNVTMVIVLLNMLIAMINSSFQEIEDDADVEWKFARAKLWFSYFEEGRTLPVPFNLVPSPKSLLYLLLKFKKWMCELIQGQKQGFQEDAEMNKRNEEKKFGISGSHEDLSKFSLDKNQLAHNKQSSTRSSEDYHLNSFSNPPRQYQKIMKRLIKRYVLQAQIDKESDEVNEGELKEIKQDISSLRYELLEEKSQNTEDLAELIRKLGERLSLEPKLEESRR
Chain of Short transient receptor potential channel 4 (Mus musculus) (Q9QUQ5 whole entry, looked up): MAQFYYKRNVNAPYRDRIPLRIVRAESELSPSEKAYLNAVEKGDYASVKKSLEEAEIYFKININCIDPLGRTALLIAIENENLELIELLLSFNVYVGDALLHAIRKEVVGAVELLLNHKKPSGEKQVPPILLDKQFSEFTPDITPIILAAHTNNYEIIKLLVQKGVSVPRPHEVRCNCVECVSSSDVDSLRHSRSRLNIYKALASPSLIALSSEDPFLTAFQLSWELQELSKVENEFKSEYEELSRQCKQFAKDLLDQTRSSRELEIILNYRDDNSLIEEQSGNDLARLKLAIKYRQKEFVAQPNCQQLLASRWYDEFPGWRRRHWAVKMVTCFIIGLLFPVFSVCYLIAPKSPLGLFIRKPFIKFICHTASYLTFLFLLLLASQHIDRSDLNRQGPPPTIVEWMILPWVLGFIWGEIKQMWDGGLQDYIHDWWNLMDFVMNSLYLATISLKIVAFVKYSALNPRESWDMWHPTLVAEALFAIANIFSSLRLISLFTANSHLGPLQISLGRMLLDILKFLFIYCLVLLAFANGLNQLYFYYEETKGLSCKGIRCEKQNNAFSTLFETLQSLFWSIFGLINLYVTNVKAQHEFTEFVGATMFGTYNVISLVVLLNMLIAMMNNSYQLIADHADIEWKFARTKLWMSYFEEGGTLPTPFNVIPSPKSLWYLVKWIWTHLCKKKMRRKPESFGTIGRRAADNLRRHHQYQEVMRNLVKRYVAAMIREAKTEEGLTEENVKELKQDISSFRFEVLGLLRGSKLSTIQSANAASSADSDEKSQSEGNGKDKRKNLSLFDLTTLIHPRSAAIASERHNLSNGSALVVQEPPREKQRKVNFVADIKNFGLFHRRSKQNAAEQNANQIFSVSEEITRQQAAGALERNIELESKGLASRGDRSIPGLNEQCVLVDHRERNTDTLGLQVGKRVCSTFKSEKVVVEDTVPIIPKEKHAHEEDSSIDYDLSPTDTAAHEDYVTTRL

For the compound `CCCCC(c1nnnn1CC1CCCO1)N1CCN(Cc2ccccc2)CC1` (stereo not given), the outcome in assay [1], in assay [2], in assay [3], in assay [4], in assay [6] and in assay [7] was inactive. Moreover, the outcome in [8], in assay [10], in assay [11], in assay [12], in assay [13] and in assay [14] was inactive. Moreover, in assay [15], the result was inactive. Further, in assay [5], the inhibition was 84% (active). The activation in [9] is 64.5% (active).
Take `CCNC(=S)N1CCC(C(O)(c2ccccc2)c2ccccc2)CC1`: the activation in [1] was 117% (active); in assay [9] it was 41.5% (active). The result in assay [2], in assay [3], in assay [4], in [6], in assay [7] and in [8] was inactive. Further, the outcome in assay [10], in assay [11], in assay [12], in [13], in assay [14] and in assay [15] was inactive. Moreover, the inhibition in assay [5] is 96% (active).
Regarding `CCOC(=O)C1(CC2CC2)CCN(Cc2ccc(O)c(Cl)c2)CC1`, the result in assay [1], in assay [2], in assay [3], in [4], in assay [7] and in [8] was inactive. In addition, the outcome in assay [10], in assay [11], in [12], in assay [13], in assay [14] and in [15] was inactive. The inhibition is 97% (active) in [5] and 63% (active) in assay [6]. Further, in assay [9], the activation was 82% (active).
With `O=C(NC1CC1)C1=C[C@H](C2CCCCC2)C[C@H](OCc2ccc(CO)cc2)O1`, the results for the activation in [1], in assay [9] and in assay [11] were 337% (active), 41% (active) and 131% (active), respectively. Further, the outcome in assay [2], in assay [3], in [4], in [6], in assay [7] and in assay [8] was inactive. In addition, the result in [10], in assay [13], in assay [14] and in assay [15] was inactive. In addition, the inhibition was 75% (active) in [5] and 9.94% (active) in assay [12].
`CCc1ccc(C(CNc2nc(C(F)(F)F)nc3ccccc23)N(C)C)cc1` (stereo not given): the outcome in assay [1], in [2], in assay [3], in assay [4], in assay [5] and in [6] was inactive. Also, the outcome in assay [7], in assay [8], in assay [9], in assay [10], in assay [11] and in assay [12] was inactive. In addition, the outcome in assay [13], in assay [14] and in assay [15] was inactive.
On to `Cc1ccc(C2(O)CN(c3ccccc3)C3=[N+]2CCS3)cc1` (stereo not given), for which the result in assay [1], in assay [2], in [3], in [4], in [7] and in assay [8] was inactive. Moreover, the result in [10], in [11], in assay [12], in assay [13], in assay [14] and in [15] was inactive. The inhibition in assay [5] was 97% (active); in assay [6] it was 79% (active). In [9], the activation was 48% (active).
As for `CC(C)(C)c1ccc(C(=O)NC(=S)NNC(=O)COc2ccccc2)cc1`, the outcome in assay [1], in assay [2], in assay [3], in assay [4], in assay [6] and in [7] was inactive. Also, the call in assay [8], in assay [9], in assay [10], in assay [13], in [14] and in assay [15] was inactive. Also, the values for the inhibition in assay [5] and in [12] were 78% (active) and 27.8% (active), respectively. Moreover, in assay [11], the activation is 16.6% (active).
Turning to `O=C(C[n+]1cc2ccccc2c2ccccc21)c1ccccc1`, the activation in assay [1] was 212% (active); in assay [11], 27.6% (active). In addition, the result in assay [2], in assay [3], in assay [4], in assay [6], in assay [7] and in assay [9] was inactive. Further, the outcome in [10], in [13], in [14] and in assay [15] was inactive. Further, the inhibition in assay [5] is 94% (active); in assay [8], 29.5% (active); in [12] it was 33.5% (active).
Turning to `CC1CC(C)(C)N(C(=O)CN2C(=O)c3ccccc3C2=O)c2ccccc21` (stereo not given), the activation is 149% (active) in [1], 51.5% (active) in [9], 23.1% (active) in assay [11] and 62.6% (active) in assay [14]. The result in [2], in assay [3], in assay [4], in assay [6], in assay [7] and in [8] was inactive. The outcome in [10], in assay [12], in assay [13] and in [15] was inactive. The inhibition in assay [5] was 73% (active).
As to `C/C=C(\C)CN1CCC(n2nccc2NC(=O)CCc2ccccc2)CC1`, the result in assay [1], in assay [2], in [3], in [4], in [7] and in assay [8] was inactive. In addition, the result in assay [10], in assay [11], in [12], in assay [13], in assay [14] and in [15] was inactive. In addition, the inhibition in assay [5] is 97% (active); in assay [6], 86% (active). Besides, in assay [9], the activation is 58.5% (active).
Take `CC(=O)Nc1ccc(C2(c3ccc(NC(C)=O)cc3)C(=O)Nc3ccccc32)cc1`: the result in [1], in assay [2], in assay [3], in assay [4], in [7] and in assay [8] was inactive. Further, the outcome in assay [10], in assay [11], in [12], in [13], in assay [14] and in assay [15] was inactive. Further, the inhibition in [5] is 83% (active); in assay [6] it was 61% (active). Also, the activation in assay [9] is 30% (active).
As to `CCOC(=O)C1(CC2CC2)CCN(Cc2ccc3cccc(F)c3n2)CC1`, the activation is 129% (active) in assay [1], 50.5% (active) in assay [9] and 19.5% (active) in assay [11]. In addition, the result in assay [2], in assay [3], in [4], in assay [6], in assay [7] and in assay [8] was inactive. In addition, the result in assay [10], in assay [13], in assay [14] and in assay [15] was inactive. The inhibition in assay [5] is 89% (active); in assay [12], 30.9% (active).
In the case of `CCOC(=O)C1(CCc2ccccc2)CCN(Cc2ccc(O)cc2)CC1`, the result in assay [1], in assay [2], in [3], in assay [4], in assay [6] and in [7] was inactive. For the same compound, the compound was called inactive in assay [8], in assay [10], in assay [11], in assay [12], in [13] and in assay [14]. In assay [15], the outcome was inactive. In addition, the inhibition in [5] was 88% (active). The activation in assay [9] was 69% (active).
On to `Cc1ccccc1C(=O)Nc1c(C(=O)N(CCN(C)C)Cc2ccco2)oc2ccccc12`, for which the activation in [1] was 84% (active); in assay [9] it was 33.5% (active). Besides, the result in assay [2], in assay [3], in assay [4], in assay [5], in assay [6] and in [7] was inactive. For the same compound, the call in assay [8], in [10], in assay [11], in [12], in [13] and in assay [14] was inactive. Further, the outcome in assay [15] was inactive.
For the compound `Cc1ccc(S(=O)(=O)Nc2cccc(C(=O)NCC(c3ccco3)N3CCCC3)c2)cc1F` (stereo not given), the activation in [1] is 58% (active); in [9], 31.5% (active). Moreover, the outcome in [2], in assay [3], in assay [4], in assay [5], in [7] and in assay [8] was inactive. Also, the outcome in assay [10], in assay [11], in assay [12], in assay [13], in assay [14] and in [15] was inactive. The inhibition in assay [6] was 67% (active).

In general, inhibition refers to how much of the control response was suppressed.
